Holding throughout (format): functional
Experiment [1] relates to Plasmodium falciparum. The experiment in a line: GSK_TCMDC: Inhibition of Plasmodium falciparum 3D7 in whole red blood cells, using parasite LDH activity as an index of growth. Test compounds present at 2uM.
Experiment [2] has as its system Plasmodium falciparum. Nature of the experiment: GSK_TCMDC: Inhibition of Plasmodium falciparum Dd2 in whole red blood cells, using parasite LDH activity as an index of growth. Test compounds present at 2uM.
The test system of experiment [3] is HepG2. The experiment in a line: GSK_TCMDC: Percent inhibition of human HepG2 cell line. Test compounds present at 10uM.

In the case of `CN(c1ccc(NC(=O)Nc2cc(C(C)(C)C)on2)cc1)c1ccnc(NCCN2CCOCC2)n1.O=C(O)C(F)(F)F`, the Inhibition in experiment [1] stood at 95%; in experiment [2], 18%; in experiment [3], 51%.
Regarding `CCc1c[nH]c2c(N3CCCCS3(=O)=O)cc(C(=O)N[C@@H](Cc3ccccc3)[C@H](O)CNCc3cccc(OC)c3)cc12.O=CO`, the values for the Inhibition in experiment [1], in experiment [2] and in experiment [3] were 86%, 91% and 0%, respectively.
Consider `O=C(Nc1ccc(-c2nc3ccccc3[nH]2)cc1)c1ccc(N2CCOCC2)c([N+](=O)[O-])c1`, for which the Inhibition in experiment [1] is on record as 100%; in experiment [2], 28%; in experiment [3] it was 47%.
In the case of `O=C(O)C(F)(F)F.Oc1ccc(CCNc2nc(NCCCOc3ccccc3-c3cccnc3)nc(N3CCNCC3)n2)cc1`, the results for the Inhibition in experiment [1], in experiment [2] and in experiment [3] were 92%, 1% and 10%, respectively.
As for `CN1CCN(c2ccnc3ccc(NC(=O)Nc4ccc(Cl)cc4)cc23)CC1`, the Inhibition is listed as 100% in experiment [1], 99% in experiment [2] and 11% in experiment [3].
With `Cl.Clc1ccc(-n2cnc3c(Nc4ccc(Oc5ccccc5)cc4)ncnc32)cc1Cl`, the Inhibition in experiment [1] is recorded as 99%; in experiment [2], 65%; in experiment [3], 4%.
`COC(=O)C(=C(C)C)N1C(=O)[C@@H](NC(=O)OCc2ccccc2)[C@H]1SS[C@@H]1[C@H](NC(=O)OCc2ccccc2)C(=O)N1C(C(=O)OC)=C(C)C`: the results for the Inhibition in experiment [1], in experiment [2] and in experiment [3] were 97%, 96% and 18%, respectively.
For `CN1CCN(CC(=O)Nc2cccc(-c3cccc(-c4nc5ccccc5[nH]4)c3)c2)CC1`, the Inhibition in experiment [1] is reported as 90%; in experiment [2], 27%; in experiment [3], 11%.
The corresponding values for `COc1ccc2ncc(F)c([C@@H](O)CN3CCC(NCc4cc5c(cn4)OCS5)CC3)c2c1.Cl` are 100%, 98% and 16%.
The corresponding values for `Br.CC1(C)NC(N)=NC(=N)N1OCC1CCCCC1` are 94%, 97% and 67%.
The matching figures for `CN1CCC(C(=O)Nc2ccc(-c3ccc(-c4nc5cc(C(F)(F)F)ccc5[nH]4)s3)cc2)CC1`: 100%, 95% and 53%.
Consider `COc1cc2c(c(OC)c1[N+](=O)[O-])C=CC1(O2)N(C)c2ccc([N+](=O)[O-])cc2C1(C)C` (stereo not given), for which the results for the Inhibition in experiment [1], in experiment [2] and in experiment [3] were 92%, 89% and 0%, respectively.
Take `COc1ccc(-c2ccc(NC(=O)c3cccc(C#N)c3)cc2)cc1CN1CCC(O)CC1.O=C(O)C(F)(F)F`: the values for the Inhibition in experiment [1], in experiment [2] and in experiment [3] were 100%, 84% and 21%, respectively.
With `CNC(=O)C1Cc2c([nH]c3cc(Cl)ccc23)C2(CCN(CCc3ccccc3)CC2)N1` (stereo not given), the Inhibition in experiment [1] was 91%; in experiment [2], 3%; in experiment [3], 14%.
For the compound `CCOc1cccc(C2c3c(oc4ccccc4c3=O)C(=O)N2CCN(CC)CC)c1` (stereo not given), the Inhibition in experiment [1] was 100%; in experiment [2], 66%; in experiment [3] it was 5%.
Consider `CNC(=O)COc1cc(C)c(C2CCN(CCCCNC(=O)c3ccc(-c4ccc(C(F)(F)F)cc4)cc3)CC2)cc1C`, for which the Inhibition in experiment [1] is given as 100%; in experiment [2], 72%; in experiment [3], 38%.
Consider `CC(C)(C)c1cc(C(=O)N2CCN(c3ncnc4ccsc34)CC2)n(Cc2ccccc2)n1`, for which the Inhibition in experiment [1] was 95%; in experiment [2], 83%; in experiment [3] it was 2%.
Take `CCn1c(-c2nonc2N)nc2c(C#CC(C)(C)O)ncc(OCCNCCc3ccc(OC)cc3)c21.O=C(O)C(F)(F)F`: the Inhibition in experiment [1] is given as 91%; in experiment [2], 44%; in experiment [3] it was 4%.
Take `O=C(Cn1c(SCc2cccc(F)c2F)cc(=O)c2ccccc21)N(CCN1CCCCC1)Cc1ccc(-c2ccc(C(F)(F)F)cc2)cc1.O=C(O)C(O)C(O)C(=O)O`: the Inhibition came to 99% in experiment [1], 82% in experiment [2] and 41% in experiment [3].
Consider `CCOc1ccc2c(=NN=Cc3cccc(Cl)c3)cc(C)[nH]c2c1`, for which the Inhibition in experiment [1] is reported as 93%; in experiment [2], 34%; in experiment [3], 0%.
Take `O=C(Cn1c(CCc2cccc(F)c2F)cc(=O)c2ccccc21)N(CCN1CCCC1)Cc1ccc(-c2ccc(C(F)(F)F)cc2)cc1.O=C(O)C(O)C(O)C(=O)O`: the Inhibition in experiment [1] was found to be 99%; in experiment [2], 57%; in experiment [3], 89%.
As to `FC(F)(F)c1ccc2[nH]c(-c3ccc(-c4ccc(CNCC5CCCO5)cc4)cc3)nc2c1.O=C(O)C(F)(F)F` (stereo not given), the Inhibition was 100% in experiment [1], 100% in experiment [2] and 33% in experiment [3].
Turning to `O=C(C=Cc1ccc(Cl)c(Cl)c1)NCCCCCN1CCC(CCNC(=O)C(c2ccccc2)c2ccccc2)CC1`, the figures for the Inhibition in experiment [1], in experiment [2] and in experiment [3] were 90%, 43% and 61%, respectively.
Consider `Cc1cc(NCCCCCCN)nc(Nc2ccc(Cl)cc2)n1`, for which the Inhibition in experiment [1] turned out to be 100%; in experiment [2], 26%; in experiment [3] it was 25%.
Regarding `COc1cc2nc(Nc3ccc(C)cc3)nc(Nc3ccc(C)cc3)c2cc1OC.Cl`, the Inhibition stood at 100% in experiment [1], 100% in experiment [2] and 99% in experiment [3].
Turning to `COc1ccc(CCNCCCCCNCCCc2ccc(Cl)cc2)cc1OC.Cl`, the Inhibition in experiment [1] is 100%; in experiment [2] it was 2%; in experiment [3], 24%.
For the compound `O=C(NC1CCC(N2CCC(Cc3ccc(F)cc3)CC2)CC1)c1cc2ccccc2[nH]1` (stereo not given), the values for the Inhibition in experiment [1], in experiment [2] and in experiment [3] were 98%, 39% and 60%, respectively.
The matching figures for `CC(C)(CNC(=O)C1CCN(CCOc2ccc(F)c(F)c2)CC1)c1nc(-c2ccc(Cl)c(O)c2)c(-c2ccncc2)[nH]1.Cl`: 100%, 19% and 41%.
Consider `N#Cc1ccc(-c2ccc(C(=O)NCCCCN3CCC(n4cnc5ccccc54)CC3)cc2)cc1`, for which the Inhibition in experiment [1] was 94%; in experiment [2], 2%; in experiment [3], 15%.
In the case of `COc1ccc2[nH]c(C)cc(=NN=Cc3cc(OC)c(OC)cc3OC)c2c1`, the Inhibition in experiment [1] stood at 100%; in experiment [2] it was 56%; in experiment [3] it was 1%.

By Inhibition is commonly meant the percentage by which the read-out fell short of the control. High values mean a response far below the control, low ones a response near the control.

The record behind these values is ChEMBL document CHEMBL1157539, “Thousands of chemical starting points for antimalarial lead identification” (Nature, 2010).
